Measurements reported in PubChem BioAssay (Tox21).
Inconclusive results are not listed. Entries that show only a call come without a potency. The source made the active and inactive calls. Calls follow the shape of the dose curve; as a rule, active = well fitted cell-killing curve with a large enough effect in the repeat runs; inconclusive = weak or mixed curves; inactive = flat fitted curve, though single readings scatter.

test: qHTS RealTime-Glo MT Cell Viability Assay in HepG2 cells - 32 hour (AID 1224877); conditions: RealTime-Glo luminescence; series mostly up to 76.8 µM; also: nearly all actives have a fitted effect of over 55% in size
In short: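 Viability was tracked continuously by NanoLuc luminescence from prosubstrate reduced by living HepG2 cells, at successive time points over 40 h of compound exposure. Cells with reagent were preincubated 5 h at 37 °C before compound addition.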

Row | Structure (SMILES) | Potency
1 | O=C1[C@@H]2[C@H]3CC[C@H](C3)[C@@H]2C(=O)N1CCCCN1CCN(c2ncccn2)CC1 | inactive
2 | Cc1ccc2c(c1)CCCN2 | inactive
3 | O=C(NC(Cc1cc(=O)[nH]c2ccccc12)C(=O)O)c1ccc(Cl)cc1 (stereo not drawn) | inactive
4 | CC(C)(C)C1(CCc2ccc(Cl)cc2)CO1 (stereo not drawn) | inactive
5 | CC(C)(O)CCc1ccccc1 | inactive
6 | Cc1ccc(N(CCO)CCO)cc1 | inactive
7 | CSCC[C@H](NC(=O)[C@H](Cc1c[nH]c2ccccc12)NC(=O)CCNC(=O)OC(C)(C)C)C(=O)N[C@@H](CC(=O)O)C(=O)N[C@@H](Cc1ccccc1)C(N)=O | inactive
8 | O=CNNC=O | inactive
9 | O=C(O)CO | inactive
10 | CCOc1ncc(F)c(=O)[nH]1 | inactive
11 | O=C(O)CNC(=O)c1ccccc1I | inactive
12 | Cc1cc(CCC(=O)OCCOCCOCCOC(=O)CCc2cc(C)c(O)c(C(C)(C)C)c2)cc(C(C)(C)C)c1O | inactive
13 | Nc1ccn([C@H]2CS[C@@H](CO)O2)c(=O)n1 | inactive
14 | CC(C)(C(=O)c1cccnc1)c1cccnc1 | inactive
15 | C[C@@H]1C[C@H]2[C@@H]3CCC4=CC(=O)C=C[C@]4(C)[C@@]3(F)[C@@H](O)C[C@]2(C)[C@@]1(O)C(=O)COP(=O)(O)O | inactive
16 | Cc1ccc(S(=O)(=O)NC(=O)NC2CCCCC2)cc1 | inactive
17 | COC(=O)Nc1nc2ccc(C(=O)C3CC3)cc2[nH]1 | inactive

Row | Structure (SMILES) | Potency
18 | O=S(=O)(O)CO | inactive
19 | FC(F)(F)C(F)(F)C(F)(F)C(F)(F)CCI | inactive
20 | CCCCCCOC(=O)CCCCC | inactive
21 | O=C(O)CCC(=O)c1ccc(-c2ccccc2)cc1 | inactive
22 | CCC(CO)(CO)CO | inactive
23 | C=CCOC(=O)COCCC(C)C | inactive
24 | CCOC(=O)C(C)O (stereo not drawn) | inactive
25 | CCCCCCCC/C=C/C(=O)O | inactive
26 | CCCCCCC(CO)CCCC (stereo not drawn) | inactive
27 | COC(OC)OC | inactive
28 | O=c1[nH]c2cc(C(F)(F)F)c(N3CCOCC3)cc2n(CP(=O)(O)O)c1=O | inactive
29 | CCCCCCCCCCCCCCCC(=O)OCC | inactive
30 | COc1ccc(CCN(C)CCCN2CCc3cc(OC)c(OC)cc3CC2=O)cc1OC | inactive
31 | CCCC(=O)OC(=O)CCC | inactive
32 | CC[C@H]1OC(=O)[C@H](C)[C@@H](O[C@H]2C[C@@](C)(OC)[C@@H](O)[C@H](C)O2)[C@H](C)[C@@H](O[C@@H]2O[C@H](C)C[C@H](N(C)C)[C@H]2O)[C@](C)(O)C[C@@H](C)CN(C)[C@H](C)[C@@H](O)[C@]1(C)O | inactive
33 | NC(=O)CCCCC(N)=O | inactive
